# Experimental data taken from PubChem BioAssay AID720610 (Broad Institute, 2013).
# Inconclusive results are not listed. Activity calls are given as the source filed them.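 The calls were made as follows: active = compounds whose fitted half-maximal signal loss occurs at or below twice the top dose at every exposure time; inconclusive = exposure times disagree on the call; inactive = the rest.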
# Experiment: HeLa cell viability by resazurin reduction, late-stage follow-up, mechanism study for HRAS target identification, Alamar Blue fluorescence, 8-48 h, dry powder (AID 720610)
row,Compound,outcome
1,CCC(=O)N(c1ccc(OC)c(Cl)c1)C(C(=O)NCCc1ccccc1)c1cccs1 (configuration not stated),inactive
2,Cc1onc(C(=O)N2CCN(C(c3ccncc3)c3ccncc3)CC2)c1[N+](=O)[O-],inactive
